# Where “and” joins values, the source holds several entries; their conditions need not be identical. Identical values can stand only once. Where a structure was tested more than once in an assay, its records may differ in their call. Calls of active or inactive are those of the source. Cut-off read from the data, not from the text of the source, unless noted: active = inhibition above about 80%; inactive = the rest.
# Key:
# [1] = LFS_MB_1R medulloblastoma cell growth inhibition, synergistic combos for chromothripsis tumors, cisplatin or BGB combos (AID 1671452); settings: LFS_MB_1R medulloblastoma cells, stronger effect = higher value;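 note: cells exposed for 96 hours before readout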
# [2] = CRL2098 osteosarcoma cell growth inhibition, synergistic combos for chromothripsis tumors, BGB or cisplatin IC20 combos (AID 1671454); settings: CRL2098 osteosarcoma cells, drug combinations, stronger effect = higher value;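 note: cells exposed for 96 h before readout; 0% = vehicle DMSO and 100% = killing by high DMSO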
# [3] = HD-MB03 medulloblastoma cell growth inhibition, synergistic combos for chromothripsis tumors, BGB or cisplatin IC20 combos (AID 1671455; in the data active = inhibition above about 83%;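 note: 0% = vehicle DMSO and 100% = high DMSO as cytotoxic control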); settings: HD-MB03 medulloblastoma cells, stronger effect = higher value
# [4] = UWB1.289 ovarian carcinoma cell growth inhibition, synergistic combos for chromothripsis tumors, BGB or cisplatin combos (AID 1671456); settings: UWB1.289 ovarian carcinoma cells, stronger effect = higher value;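 note: cells exposed to compound for four days; 0% = vehicle DMSO and 100% = killing by high DMSO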
# [5] = LFS_MB_2R medulloblastoma cell growth inhibition, synergistic combos for chromothripsis tumors, cisplatin combos (AID 1671457); settings: LFS_MB_2R medulloblastoma cells, stronger effect = higher value;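 note: cells exposed to compound for four days before readout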
# [6] = UWB1.289_BRCA1 ovarian cancer growth, cell-based, BGB or cisplatin combinations (AID 1671459); settings: UWB1.289 BRCA1 ovarian carcinoma, drug combinations, stronger effect = higher value
# [7] = human astrocyte viability loss, single and combined drugs, cytotoxicity control for chromothriptic childhood tumor combination screen, cell-based, BGB or cisplatin IC20 combos (AID 1671460); settings: Human astrocytes, drug combinations, stronger effect = higher value;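 note: cells exposed to compounds for 96 hours before viability readout; 0% = vehicle and 100% = killing control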
# [8] = growth inhibition of CRL1545 osteosarcoma cells, cell-based, cisplatin and BGB IC20 combos (AID 1671464); settings: stronger effect = higher value;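 note: cells exposed to compound for 96 hours before readout; 0% = vehicle DMSO and 100% = high DMSO killing control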
# [9] = hESC survival regulators, cell-based (AID 493140; call rule not given here;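 note: cells exposed to compounds for four days before counting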); settings: human embryonic stem cell survival screen; stronger effect = higher value
# [10] = liver-stage malaria parasite growth inhibition, primary screen, cell-based, HepG2, luciferase luminescence, HepG2 viability (AID 624349; in the data active = parasite load remaining mostly below about 12%, no sharp cut-off; inactive = mostly above about 10%;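 note: 100% = mean of DMSO negative control wells on the same plate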); settings: P. berghei liver stage in HepG2, luciferase luminescence, concentration not given here; parasite load remaining: stronger effect = lower value; viability: measured here: HepG2 viability without parasites
# [11] = target: Mitogen-activated protein kinase 7 (Homo sapiens) (UniProt Q13164); assay: ERK5 transactivation activators in reporter cells, primary screen, cell-based, HTS (AID 1508626;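 active = luciferase signal above three times the same-plate solvent-only control wells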;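 note: luciferase driven by Gal4-ERK5 fusion binding five Gal4 sites before minimal TATA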); settings: HeLa Gal4-ERK5 transactivation, 18 h, at 5 µM, stronger effect = higher value
# Chain of Mitogen-activated protein kinase 7 (Homo sapiens) (Q13164 whole entry, looked up, the tested form may be a part): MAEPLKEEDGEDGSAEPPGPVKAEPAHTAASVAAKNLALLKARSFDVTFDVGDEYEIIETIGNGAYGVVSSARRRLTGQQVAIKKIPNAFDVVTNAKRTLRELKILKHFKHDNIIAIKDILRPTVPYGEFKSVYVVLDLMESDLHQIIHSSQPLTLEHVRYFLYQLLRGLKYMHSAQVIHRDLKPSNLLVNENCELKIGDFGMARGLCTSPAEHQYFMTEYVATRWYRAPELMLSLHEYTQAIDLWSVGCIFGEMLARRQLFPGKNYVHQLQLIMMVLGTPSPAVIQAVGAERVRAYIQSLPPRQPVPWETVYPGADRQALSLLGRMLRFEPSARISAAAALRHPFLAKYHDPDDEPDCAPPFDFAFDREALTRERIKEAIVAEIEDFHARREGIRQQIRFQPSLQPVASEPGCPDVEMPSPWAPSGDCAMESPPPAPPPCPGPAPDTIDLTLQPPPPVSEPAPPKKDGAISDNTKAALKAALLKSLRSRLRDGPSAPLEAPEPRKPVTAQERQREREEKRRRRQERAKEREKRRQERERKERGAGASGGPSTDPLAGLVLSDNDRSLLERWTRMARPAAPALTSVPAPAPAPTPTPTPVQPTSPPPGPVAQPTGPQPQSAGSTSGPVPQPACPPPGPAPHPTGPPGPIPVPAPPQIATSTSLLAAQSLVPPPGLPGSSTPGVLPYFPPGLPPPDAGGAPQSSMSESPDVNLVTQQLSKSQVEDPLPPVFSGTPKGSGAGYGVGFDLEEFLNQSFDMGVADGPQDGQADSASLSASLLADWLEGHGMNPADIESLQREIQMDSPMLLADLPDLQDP
# [12] = tested on: Hepatitis C virus NS3 helicase; assay: HCV NS3 helicase inhibitors, primary screen, biochemical, fluorescence polarization, LOPAC1280 library (AID 687035; in the data active = inhibition above about 37%); settings: Purified HCV NS3 helicase, Cy5-dT15 ssDNA binding fluorescence polarization; stronger effect = higher value; concentration not given here
# [13] = Cy5 fluorescence quenching or enhancement artefacts, artefact control for HCV NS3 helicase inhibitor project, biochemical, LOPAC1280 (AID 687037; call rule not given here); settings: Cy5-DNA-NS3h complex fluorescence interference counterscreen
# [14] = phospholipid biosynthesis inhibitors in animal cells, primary screen, cell-based, LOPAC library, screen 4 (AID 1347384; call rule not given here); settings: phospholipid biosynthesis inhibition screen, at 10 µM
# [15] = viability rescue of complex I mutant cybrids, primary screen, cell-based, galactose medium, ATP luminescence (AID 1645843;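 active = z-score of at least 1.8 in each of two replicates, scored against plate mean and spread of sample wells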;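 note: positive z means more ATP and so rescue of galactose-driven cybrid death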); settings: complex I mutant cybrid cells, 72 h, stronger effect = higher value
# [16] = target: NAD(+) hydrolase SARM1 (Homo sapiens) (UniProt Q6SZW1); assay: SARM1 TIR NADase inhibitors, cell lysate, NAD-Glo luminescence (AID 1508614;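 active = compound whose remaining NAD level is above about 45 nM, limit read from the data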;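 note: higher remaining NAD means stronger inhibition of SARM1 NADase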); settings: SAM-TIR HEK293T lysate NADase, at 1 µM, stronger effect = higher value
# Chain of NAD(+) hydrolase SARM1 (Homo sapiens) (Q6SZW1 whole entry, looked up): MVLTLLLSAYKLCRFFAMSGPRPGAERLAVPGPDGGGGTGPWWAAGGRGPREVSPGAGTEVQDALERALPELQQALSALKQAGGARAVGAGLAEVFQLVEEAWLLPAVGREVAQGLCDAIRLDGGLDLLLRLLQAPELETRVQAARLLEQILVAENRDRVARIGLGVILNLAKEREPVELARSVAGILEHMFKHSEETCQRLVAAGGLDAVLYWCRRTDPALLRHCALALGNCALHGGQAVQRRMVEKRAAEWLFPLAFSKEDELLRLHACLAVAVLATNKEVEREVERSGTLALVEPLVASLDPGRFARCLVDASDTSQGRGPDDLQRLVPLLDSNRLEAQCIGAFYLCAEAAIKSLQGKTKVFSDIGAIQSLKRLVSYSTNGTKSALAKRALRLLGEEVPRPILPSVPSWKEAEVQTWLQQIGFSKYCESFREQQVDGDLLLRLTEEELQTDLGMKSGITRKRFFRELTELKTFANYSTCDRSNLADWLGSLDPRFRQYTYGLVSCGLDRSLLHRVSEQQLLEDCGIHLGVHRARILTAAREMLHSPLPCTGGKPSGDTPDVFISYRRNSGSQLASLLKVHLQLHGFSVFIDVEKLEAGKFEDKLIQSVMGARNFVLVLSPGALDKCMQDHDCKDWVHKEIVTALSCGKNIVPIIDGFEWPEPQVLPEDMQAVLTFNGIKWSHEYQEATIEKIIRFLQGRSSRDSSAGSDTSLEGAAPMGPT
# [17] = kinase inhibitors against Plasmodium liver-stage infection, cell-based, known kinase inhibitor set, luminescence, hepatoma host viability (AID 624392; call rule not given here;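 note: infected cells incubated roughly two days before readout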); settings: Plasmodium liver stage in hepatoma cells, luciferase luminescence, concentration not given here; liver cell % of control: measured here: host liver cell viability; parasite % of control: stronger effect = lower value
# [18] = measured here: combination with BGB IC40, at 0.05 µM
# [19] = measured here: combination with cisplatin, at 0.5 µM
# [20] = measured here: combination with cisplatin, at 5 µM
# [21] = measured here: combination with BGB at IC20, at 0.5 µM
# [22] = measured here: combination with cisplatin at IC20, at 0.5 µM
# [23] = measured here: combo with BGB at IC20, at 0.5 µM
# [24] = measured here: combo with cisplatin at IC20, at 0.5 µM
# [25] = measured here: inhibition with BGB combination, at 0.05 µM
# [26] = measured here: inhibition with cisplatin combination, at 0.05 µM
# [27] = BGB combination, concentration series, at 5 µM
# [28] = cisplatin combination, concentration series, at 5 µM
# [29] = measured here: combo with BGB IC20, at 0.5 µM
# [30] = measured here: combo with cisplatin IC20, at 0.5 µM
# [31] = measured here: with BGB IC20 combination, at 0.5 µM
# [32] = measured here: with cisplatin IC20 combination, at 0.5 µM
smiles,measurement,setting,value
Nc1ncnc2c1c(-c1cnc3[nH]ccc3c1)nn2C1CCCC1,inhibition,[1]; at 0.5 µM,-19.1% (inactive)
same,inhibition,[1]; [18],-13.7%
same,inhibition,[1]; [19],-26.5%
same,inhibition,[1]; [20],69.1%
same,inhibition,[2]; at 0.5 µM,25.4% (inactive)
same,inhibition,[2]; [21],3.06%
same,inhibition,[2]; [22],36.8%
same,inhibition,[3]; at 0.5 µM,28.9% (inactive)
same,inhibition,[3]; [23],13%
same,inhibition,[3]; [24],41.5%
same,inhibition,[4]; at 0.5 µM,28.7% (inactive)
same,inhibition,[4]; [25],-4.92%
same,inhibition,[4]; [26],-7.06%
same,inhibition,[5]; at 0.5 µM,-21.4% (inactive)
same,inhibition,[5]; [19],-27.2%
same,inhibition,[5]; [20],59%
same,inhibition,[6]; [27],98.9%
same,inhibition,[6]; at 0.5 µM,22.9% (inactive)
same,inhibition,[6]; [28],106%
same,inhibition,[7]; at 0.5 µM,53.4% (inactive)
same,inhibition,[7]; [29],55.9%
same,inhibition,[7]; [30],46%
same,inhibition,[8]; at 0.5 µM,-8.52% (inactive)
same,inhibition,[8]; [31],-19%
same,inhibition,[8]; [32],-4.93%
same,inhibition,"[8]; single agent, at 0.05 µM",-24.4%
same,inhibition,"[8]; single agent, at 5 µM",98.2%
CC[C@H](CC[C@@H](C)[C@H]1CC[C@H]2[C@@H]3CC=C4C[C@@H](O)CC[C@]4(C)[C@H]3CC[C@]12C)C(C)C,survival,[9],9.58 (inactive)
same,parasite load remaining,[10],99.6% (inactive)
same,viability,[10],72.8%
same,luciferase signal,[11],32 AU (inactive)
COc1cc2c(cc1OC)C1CC(=O)C(CC(C)C)CN1CC2 (centres undefined),inhibition,[12],-3% (inactive)
same,fluorescence ratio (interference),[13],1 (inactive)
same,outcome,[14],inactive
same,z-score,[15],0.245 (inactive)
NC(=NCCCCCCN=C(N)N=C(N)Nc1ccc(Cl)cc1)N=C(N)Nc1ccc(Cl)cc1,remaining NAD,[16],10 nM (inactive)
O=c1cc(N2CCOCC2)oc2c(-c3cccc4c3sc3ccccc34)cccc12,inhibition,[1]; at 0.5 µM,-39.7% (inactive)
same,inhibition,[1]; [18],-46.9%
same,inhibition,[1]; [19],-75.1%
same,inhibition,[1]; [20],-3.55%
same,inhibition,[2]; at 0.5 µM,-62.4% (inactive)
same,inhibition,[2]; [21],-46.6%
same,inhibition,[2]; [22],-92%
same,inhibition,[3]; at 0.5 µM,0.79% (inactive)
same,inhibition,[3]; [23],-1.46%
same,inhibition,[3]; [24],11.5%
same,inhibition,[4]; at 0.5 µM,-12.2% (inactive)
same,inhibition,[4]; [25],-24%
same,inhibition,[4]; [26],-24.1%
same,inhibition,[5]; at 0.5 µM,-22.4% (inactive)
same,inhibition,[5]; [19],-18.6%
same,inhibition,[5]; [20],-3.32%
same,inhibition,[6]; [27],44.6%
same,inhibition,[6]; at 0.5 µM,-11.7% (inactive)
same,inhibition,[6]; [28],12.1%
same,inhibition,[7]; at 0.5 µM,9.11% (inactive)
same,inhibition,[7]; [29],7.86%
same,inhibition,[7]; [30],13%
same,inhibition,[8]; at 0.5 µM,17.1% (inactive)
same,inhibition,[8]; [31],-25.4%
same,inhibition,[8]; [32],37.3%
same,inhibition,"[8]; single agent, at 0.05 µM",-18.4%
same,inhibition,"[8]; single agent, at 5 µM",-71.2%
C=C1C(=O)O[C@@H]2[C@H]3O[C@]3(C)CC/C=C(\C)CC[C@@H]12,survival,[9],0.167 (inactive)
same,parasite load remaining,[10],-0.555% (active) and 48% (inactive)
same,viability,[10],117% and 76.6%
same,luciferase signal,[11],92 AU (inactive)
Clc1ccc(C(c2ccc(Cl)cc2)n2cc[n+](CC(OCc3ccc(Cl)cc3Cl)c3ccc(Cl)cc3Cl)c2)cc1 (centres undefined),outcome,[14],inactive
Cc1cccc(-c2[nH]ncc2-c2ccc3ncccc3n2)n1,liver cell % of control,[17],102%
same,parasite % of control,[17],87.4% (inactive)
same,outcome,[14],inactive
same,z-score,[15],-0.39 (inactive)
CCOC(=O)N1CCN(/[N+]([O-])=N/Oc2ccc([N+](=O)[O-])cc2[N+](=O)[O-])CC1,outcome,[14],inactive
same,z-score,[15],-0.95 (inactive)
Nc1ccc(-c2ccc3ncc4ccc(=O)n(-c5cccc(C(F)(F)F)c5)c4c3c2)cn1,inhibition,[1]; at 0.5 µM,-12.4% (inactive)
same,inhibition,[1]; [18],-33.9%
same,inhibition,[1]; [19],-17%
same,inhibition,[1]; [20],48.5%
same,inhibition,[2]; at 0.5 µM,47.4% (inactive)
same,inhibition,[2]; [21],49.5%
same,inhibition,[2]; [22],49.4%
same,inhibition,[3]; at 0.5 µM,39.9% (inactive)
same,inhibition,[3]; [23],13.5%
same,inhibition,[3]; [24],69.9%
same,inhibition,[4]; at 0.5 µM,49.8% (inactive)
same,inhibition,[4]; [25],-0.684%
same,inhibition,[4]; [26],1.16%
same,inhibition,[5]; at 0.5 µM,2.91% (inactive)
same,inhibition,[5]; [19],17.6%
same,inhibition,[5]; [20],76.8%
same,inhibition,[6]; [27],98.8%
same,inhibition,[6]; at 0.5 µM,52.1% (inactive)
same,inhibition,[6]; [28],104%
same,inhibition,[7]; at 0.5 µM,76.8% (inactive)
same,inhibition,[7]; [29],71%
same,inhibition,[7]; [30],77.3%
same,inhibition,[8]; at 0.5 µM,79.5% (inactive)
same,inhibition,[8]; [31],69.2%
same,inhibition,[8]; [32],84.4%
same,inhibition,"[8]; single agent, at 0.05 µM",-3.59%
same,inhibition,"[8]; single agent, at 5 µM",98.4%
CN[C@@H]1C[C@H]2O[C@@](C)([C@@H]1OC)n1c3ccccc3c3c4c(c5c6ccccc6n2c5c31)C(=O)N[C@H]4O,parasite load remaining,[10],74.5% (inactive)
same,viability,[10],61%
Nc1ccc(C(=O)Nc2cccc(-c3nc(N4CCOCC4)c4oc5ncccc5c4n3)c2)cn1,parasite load remaining,[10],28.3% (inactive)
same,viability,[10],70.4%
same,liver cell % of control,[17],80.6% and 78.7% and 90.7%
same,parasite % of control,[17],109% (inactive) and 149% (inactive) and 242% (inactive)
C#Cc1cccc(Nc2ncnc3cc(OC)c(OCCCCCCC(=O)NO)cc23)c1,inhibition,[1]; at 0.5 µM,72.7% (inactive) and 57.9% (inactive)
same,inhibition,[1]; [18],-16.6% and -26.1%
same,inhibition,[1]; [19],88.8% and 73.7%
same,inhibition,[1]; [20],101% and 99%
same,inhibition,[2]; at 0.5 µM,-70.6% (inactive) and -57.7% (inactive)
same,inhibition,[2]; [21],-40.2% and -108%
same,inhibition,[2]; [22],-130% and -17.7%
same,inhibition,[3]; at 0.5 µM,45.5% (inactive) and 17.9% (inactive)
same,inhibition,[3]; [23],34.3% and 16.8%
same,inhibition,[3]; [24],84.2% and 39.1%
same,inhibition,[4]; at 0.5 µM,58.9% (inactive) and 21.7% (inactive)
same,inhibition,[4]; [25],-23% and -18.1%
same,inhibition,[4]; [26],7.84% and -0.343%
same,inhibition,[5]; at 0.5 µM,80.6% (active) and 5.75% (inactive)
same,inhibition,[5]; [19],96% and 17.9%
same,inhibition,[5]; [20],99.8% and 105%
same,inhibition,[6]; [27],108% and 106%
same,inhibition,[6]; at 0.5 µM,64.7% (inactive) and 19.7% (inactive)
same,inhibition,[6]; [28],128% and 122%
same,inhibition,[7]; at 0.5 µM,63.5% (inactive) and 39.1% (inactive)
same,inhibition,[7]; [29],58% and 34.9%
same,inhibition,[7]; [30],64.7% and 42.3%
same,inhibition,[8]; at 0.5 µM,34.3% (inactive) and 15.2% (inactive)
same,inhibition,[8]; [31],17.9% and 26.4%
same,inhibition,[8]; [32],41.6% and 7.54%
same,inhibition,"[8]; single agent, at 0.05 µM",-39.2% and -32.8%
same,inhibition,"[8]; single agent, at 5 µM",97.8% and 92.8%
